# High-throughput results deposited in PubChem BioAssay by several laboratories.
# EP2 modulator = modulates human prostaglandin E2 receptor EP2 signaling; actives 0.83% (n = 260,000); EP2-expressing cells, cAMP HTRF FRET, PGE2 co-stimulation; induction, % at 25 µM;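 active = compounds whose cAMP rise, as percent of the full-agonist control response, exceeds 60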;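 also: rat C6 glioma line stably carrying human EP2 under a CMV promoter; the protocol text gives 20 µM as final concentration; 100% = response of wells given 1 µM PGE2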
# PGE2 EP2 inh = inhibitors of human EP2 prostaglandin E2 receptor | C6 glioma cells expressing human EP2, cAMP TR-FRET; cells stimulated with saturating PGE2 | AID 1422 | inhibition, % at 25 µM | actives 0.52% (n = 260,000) | P43116;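 active = percent inhibition above 40 after rounding to a whole number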;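 also: rat C6 glioma host cells with rolipram phosphodiesterase inhibitor present; the protocol text gives 20 µM as final concentration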
# Cl transport mod = modulates chloride dependent transport by human KCC2. Q9H2X9. KCC2 cells, thallium flux FluoZin-2 fluorescence. B-score of Tl+ flux slope (higher = more flux/activation; lower = inhibition) at 10 µM. actives 2.2% (n = 190,000). AID 1456;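 active = thallium flux slope and its plate-corrected score both differing from the plate sample mean at a set confidence after two filtering rounds, in either direction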;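 also: slope of fluorescence scaled to starting intensity during 10 to 20 s after thallium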
# S1P3 antag-1 = blocks the human S1P3 receptor; Q99500; CHO S1P3 NFAT-BLA reporter, FRET fluorescence, antagonist mode; inhibition, % at 4.98 µM; actives 0.27% (n = 170,000); AID 485;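 active = inhibition above the plate cutoff, the mean inhibition of test wells on that plate plus 3 SD, cut at about 28% in these data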;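 also: cells challenged with S1P at its EC80 of 0.8 µM; blue over green emission ratio from cleaved BLA substrate after 4 h stimulation; 0% = S1P-stimulated wells and 100% = unstimulated DMSO-only wells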
# Target sequence (Q99500 whole entry, looked up): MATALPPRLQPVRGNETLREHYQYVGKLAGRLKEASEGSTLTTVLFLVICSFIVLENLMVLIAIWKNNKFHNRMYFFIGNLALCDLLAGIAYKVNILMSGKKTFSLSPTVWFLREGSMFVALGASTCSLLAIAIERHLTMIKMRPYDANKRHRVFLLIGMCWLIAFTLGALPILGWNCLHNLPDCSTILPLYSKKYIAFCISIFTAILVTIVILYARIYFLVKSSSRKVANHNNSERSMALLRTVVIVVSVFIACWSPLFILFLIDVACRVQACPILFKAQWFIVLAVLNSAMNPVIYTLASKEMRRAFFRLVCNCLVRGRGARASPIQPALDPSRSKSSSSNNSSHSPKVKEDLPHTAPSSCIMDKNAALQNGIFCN
# S1P3 antag-2 = human S1P3 receptor antagonism, confirmation | AID 1429 | shares compounds with S1P3 antag-1 | CHO S1P3 NFAT-BLA reporter, FRET, antagonist mode | actives 30% (n = 240) | inhibition, % at 4.98 µM;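 active = inhibition above the hit threshold that was computed for the earlier primary screen, cut at about 30% in these data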;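 also: 0% = S1P-stimulated wells and 100% = unstimulated DMSO-only wells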
# EP2 cAMP induct = human EP2 receptor cAMP induction, negative in counter-screens; shares compounds with EP2 modulator; C6 glioma EP2 cells, cAMP HTRF induction; plus low (about EC15) PGE2 agonist; calls only at 20 µM (by protocol); actives 47% (n = 1,300); AID 1080;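 active = cAMP induction above 50% in the main assay while under 30% in all four parallel counter assays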;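 also: rat C6 glioma cells stably expressing human EP2 receptor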
# Numbers without * were called inactive; i = inactive; nt = not tested or not shown; + = active, no number; ! = a repeat was not active. An excerpt weighted towards active compounds, which were near 3.1% of everything screened.
SMILES,EP2 modulator,PGE2 EP2 inh,Cl transport mod,S1P3 antag-1,others
CCCn1c(C(=O)c2ccc(OC)c(OC)c2)nc2ccccc21,34,15,nt,nt,
COc1ccc(N=Cc2c(O)n(-c3ccc(C)cc3)c(=O)[nH]c2=O)cc1,-16,4,-1.1,30*,S1P3 antag-2=-11
C[C@@H]1O[C@@H](O[C@H]2C[C@@H](O)[C@]3(CO)[C@@H]4C(CC[C@]3(O)C2)[C@@]2(O)CC[C@H](C3COC(=O)C3)[C@@]2(C)C[C@H]4O)[C@H](O)[C@H](O)[C@H]1O (stereo partly drawn),19,12,nt,nt,
COc1ccc(Cc2nccc3cc(OC)c(OC)cc23)cc1OC,4,15,-2,29*,S1P3 antag-2=16
NC1(CO)COC(c2cccnc2)OC1 (stereo not drawn),23,7,nt,nt,
CC[C@@H]1C(=O)OC[C@@H]1Cc1cncn1C,80*!,16,-0.91,-9,EP2 cAMP induct=i
CCCCn1c(=O)c(C(=O)NCc2ccco2)c(O)c2ccccc21,67*,5,0.36,-4,EP2 cAMP induct=+
CCN(CC)C(=O)c1ccc(NC(=O)c2cccc(C(F)(F)F)c2)cc1,-14,6,0.68,-7,
C[C@H]1CCC/C=C/C2C[C@H](O)CC2[C@H](O)/C=C/C(=O)O1 (stereo partly drawn),16,17,-0.75,46*,S1P3 antag-2=16
CN1C[C@@H](C(=O)N[C@@]2(C)O[C@@]3(O)[C@H]4CCCN4C(=O)[C@@H](Cc4ccccc4)N3C2=O)C=C2c3cccc4[nH]cc(c34)C[C@@H]21,3,66*,nt,nt,
Nc1ccc(Cl)cc1C(=O)c1ccccc1Cl,67*,13,-1.3,-1,EP2 cAMP induct=+
C[C@]12CCC(=O)C=C1CCC1C2CC[C@@]2(C)C1CC[C@@H]2O (stereo partly drawn),73*,4,nt,nt,EP2 cAMP induct=+
O=C(c1cccs1)c1cn(Cc2ccccc2Cl)c2ccccc12,74*,9,0.031,nt,EP2 cAMP induct=i
Clc1ccc2c(c1)C(c1ccccc1Cl)=NCc1nnc(Br)n1-2,22,10,-0.88,nt,
CC(C)[C@]12O[C@H]1[C@@H]1O[C@]13[C@]1(O[C@H]1C[C@H]1C4=C(CC[C@@]13C)C(=O)OC4)[C@@H]2O,nt,10,-1.6,105*,
COC(=O)c1c(C)ccc2c(O)c3c(cc12)C(=O)c1c2c(cc(O)c1C3=O)[C@@]1(C)O[C@@](C)(O2)[C@@H](O)[C@H](N(C)C)[C@H]1O,12,42*,nt,nt,
Nc1nc2c(c(=S)[nH]1)[n]([Hg][c]1cc([N+](=O)[O-])ccc1O)c[n+]2[C@H]1O[C@H](CO)[C@@H](O)[C@@H]1O,12,60*,nt,nt,
CC(=O)C1CC[C@H]2C3CC[C@H]4C[C@H](O)CC[C@]4(C)C3CC[C@]12C (stereo partly drawn),50,19,nt,nt,EP2 cAMP induct=i
O=C1NC(=O)N(Cc2ccccc2Cl)C(=O)/C1=C/c1cccs1,-83,33,0.64,-16,
CN1C(=O)/C(=C/C=C/c2ccco2)C(=O)NC1=S,-17,7,-0.093,-9,
CCC(Oc1ccccc1F)C(=O)N1CCC(C(C)=O)(c2ccccc2)CC1 (stereo not drawn),6,6,nt,nt,
CN1CC=C(/C=C/c2c[nH]c3ccccc23)CC1,-109,10,nt,nt,
O=C1NC(=O)N(Cc2ccc(F)cc2)C(=O)/C1=C/c1cccs1,-65,93*,-1,-1,
Cc1nc2cc(C(F)(F)F)ccc2n1C1CCN(Cc2nnnn2Cc2cccs2)CC1,-38,16,-1.3,nt,
Nc1ccc(Br)cc1C(=O)c1ccccc1,83*,2,-0.54,-11,EP2 cAMP induct=+
SMILES,EP2 modulator,PGE2 EP2 inh,Cl transport mod,S1P3 antag-1,others
CC(C)n1cc(C(=O)NC2(c3ccc(F)cc3)CCCC2)cn1,-20,nt,nt,nt,
COc1cc2c(cc1/C=C/[N+](=O)[O-])OCO2,-122,103*,-0.93,-3,
Cc1ccccc1C1=NCC(=O)Nc2sc3c(c21)CCCC3,49,9,nt,nt,
N=C(N)SCc1ccc(Cl)c2ccccc12 (tested in a mixture with another compound),-54,61*,nt,nt,
O=c1c2ccccc2[se]n1-c1ccccc1,-2,47*!,1.1,-4,
Cc1[nH]c2ccc(F)cc2c1CC(=O)N(CCN(C)C)Cc1ccc(F)cc1,-88,6,nt,nt,
CC1(C)[C@@H]2CC[C@@]1(C)CN(CCC[N+](C)(C)C)C2,14,41*,nt,nt,
O=C1N[C@]2(CN3CCC2CC3)C(=O)N1CN(Cc1ccccc1)c1ccccc1,8,54*,nt,nt,
Cc1cc([N+](=O)[O-])c(Cl)cc1NC(=O)C(C)C,9,4,0.73,1,
Cc1ccc(CN2C(=O)CN=C(c3ccccc3)c3ccccc32)cc1,68*,5,-0.025,11,EP2 cAMP induct=i
Cc1ccc(N2C(=O)NC(=O)/C(=C\C=C\c3ccco3)C2=O)cc1C,-95,88*,0.35,-1,
CC1(C)N=C(N)N=C(N)N1c1cccc(C(=O)Nc2ccc(S(=O)(=O)F)cc2)c1,12,52*,nt,nt,
O=C1NC(=O)N(Cc2ccccc2)C(=O)/C1=C\C=C\c1ccco1,-65,63*,-1.4,-16,
C[C@@H]1CC[C@@]2(OC1)OC1C(O)C3C4CC[C@H]5C[C@H](O[C@@H]6O[C@H](CO)[C@H](O[C@@H]7O[C@H](CO)[C@@H](O)[C@H](O[C@@H]8OC[C@@H](O)[C@H](O)[C@H]8O)[C@H]7O[C@@H]7O[C@H](CO)[C@H](O)[C@H](O[C@@H]8O[C@H](CO)[C@@H](O)[C@H](O)[C@H]8O)[C@H]7O)[C@H](O)[C@H]6O)[C@H](O)C[C@]5(C)C4CC[C@]3(C)C1[C@@H]2C (stereo partly drawn),-38,116*,nt,nt,
Cc1ccc(N2C(=O)NC(=O)/C(=C\C=C\c3ccco3)C2=O)cc1,-29,26,-1.4,-4,
Nc1ccc([As](=O)(O)O)cc1,33,16,0.89,-5,
O=C(O)/C=C/c1ccc[c]([Sb](=[O])([OH])[OH])c1,14,7,nt,nt,
